Many of the other results were omitted from the sample, so hits are more common in it than they were.
HTT ATP protect: cytoprotection in Huntington HTT-Q103 PC12 cell model. PC12 HTT-Q103 induced, cytoprotection, ATP luminescence, 40 h. Potency, µM (top dose mostly 56.4 µM), actives largely listed as activators. actives 0.14% (n = 230,000); note: nearly all actives have a fitted effect of over 45% in size
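Stable PC12 Q103-GFP cells in serum-supplemented, phenol red-free DMEM; induction by tebufenozide at 100 nM final; compound dose series; cell viability quantified luminescently from ATP.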
HTT aggregate: mutant huntingtin aggregation inhibition | AID 1688 | actives 1.1% (n = 220,000) | PC12 HttQ103-GFP aggregates, Acumen cytometry, 40 h | Potency, µM (highest dose often 46.1 µM), most hits filed as inhibitors; note: nearly all actives have a fitted effect of over 60% in size
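PC12 cells stably carrying ecdysone-inducible HTT exon 1 Q103–GFP were induced with tebufenozide (100 nM final) and treated with library compounds in titration. GFP aggregates in lysates were counted by laser scanning cytometry.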
PNC assembly inh: perinucleolar compartment assembly inhibition; PC3M PTB-GFP, PNC prevalence imaging, 16 h; stronger effect = lower value; actives 3.1% (n = 140,000); AID 2417; activity change (PNC), negative = inhibition, % at 10 µM;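 active = readout at or below -70, meaning at least 70% loss of cells showing the perinucleolar compartment, a nuclear body marking cancer cells; inconclusive = readout between -30 and a set limit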
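PC3M cells stably expressing PTB-GFP, 750–1000 cells/well, treated 16 h at 37 °C with compound (23 nl of library stock), in duplicate. After paraformaldehyde fixation and Hoechst stain, imaged at 20x; PNC prevalence scored by image analysis.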
Of the large screens only hits and unclear results are named; the others gave an inactive call. Unless noted, calls come from the whole dose curve; as a rule, active = well fitted curve in the direction sought with a large enough effect; inconclusive = small, poorly fitted or top-dose-only effect, or another doubt; inactive = no such curve, though single readings can be large; an effect the other way counts as inactive or inconclusive.

O=[N+]([O-])c1ccc(O)c2cccnc12	none (no result: PNC assembly inh)
CC(C)(C)c1cc(C(=O)/C=C/c2ccc(C(=O)O)cc2)cc(C(C)(C)C)c1	HTT ATP protect 2.5µM (no result: HTT aggregate, PNC assembly inh)
O=C(O)C1OC(O)C(O)C(O)C1O (centres undefined)	none (no result: HTT aggregate, PNC assembly inh)
CC(C)C(c1nnnn1Cc1ccccc1)N1CCN(Cc2ccc3c(c2)OCO3)CC1 (centres undefined)	none
CC(C)N(c1ccccc1)c1ccc(NC(=O)CCl)cc1	HTT aggregate inconclusive (no result: PNC assembly inh)
CSc1cccc(CN2CCCC(CNC(=O)c3ccc(F)cc3)C2)c1 (centres undefined)	none (no result: PNC assembly inh)
CN(C)/C(Cn1cncn1)=C1/N=C(c2c(F)cccc2F)OC1=O	none (no result: PNC assembly inh)
Cc1ccc(-c2nc(CN3CCCCC3CCN3CCCC3=O)c(C)o2)o1 (centres undefined)	HTT ATP protect 4µM (no result: PNC assembly inh)
CC(C)c1nc2oc3c(NCC4CCCO4)ncnc3c2c2c1CCC2 (centres undefined)	HTT aggregate inconclusive, PNC assembly inh -97.9
CCCC(=O)c1cc2cc(Cl)ccc2oc1=O	none
O=C(/C=C\c1cccs1)c1c(O)ccc2ccc(=O)oc12	HTT aggregate 11µM
COc1ccc(CCN2C(=O)NC(NS(=O)(=O)c3ccc(Cl)cc3)(C(F)(F)F)C2=O)cc1OC (centres undefined)	none (no result: PNC assembly inh)
Cc1c(C(=O)O)c2cc(O)ccc2n1-c1ccccc1	none
COc1cccc(-n2nc(C#N)c(Cl)cc2=O)c1	HTT aggregate 3.55µM (no result: PNC assembly inh)
CS(=O)(=O)N1CCN(c2ccc(NC(=O)c3cccnc3Cl)cc2)CC1	HTT aggregate inconclusive
Cc1cc(S(=O)(=O)N2CCN(c3c(C)cccc3C)CC2)ccc1F	HTT aggregate inconclusive
Cc1nn(-c2ccccc2)c(Cl)c1/C=N/NC(=O)C1COc2ccccc2O1 (centres undefined)	none
O=C(Oc1cccc2c(OC(=O)N3CCCC3)cccc12)N1CCCC1	PNC assembly inh -100
COc1ccc(CNC(=O)c2cc(-c3ccncc3)nc3c(C)cc(C)cc23)cc1OC	none (no result: PNC assembly inh)
CCSc1nc2[nH]ncc2c(=O)[nH]1	PNC assembly inh -87
CCc1ccc2c(c1)C1(NN=C(c3ccc(C)cc3)S1)C(=O)N2 (centres undefined)	HTT aggregate 22.4µM
COC(=O)c1cc(OC)c(OC)cc1NC(=O)CN1CCCCC1	HTT aggregate 0.63µM
Cc1ccc(C)c(N=C2CCCN2Cc2ccccc2)c1C#N	PNC assembly inh -119
Cc1ccc2c(c1)c(CC(=O)Nc1ccc(C)c(F)c1)c(C(=O)O)n2C	PNC assembly inh inconclusive
Cc1onc(-c2ccccc2)c1C(=O)Nc1cccc(OC(C)C)c1	none
[O]=[Bi][O][Bi]=[O]	none (no result: PNC assembly inh)
COc1cc(NC(=O)c2ccccc2)c(OC)cc1NC(=O)CN1CCOCC1	none
Cc1ccc(-c2[nH]c3ccccc3c2SCCN)cc1	none (no result: PNC assembly inh)
CCCOc1c(OC)cccc1C1CC(=O)Nc2cc3c(cc21)OCCO3 (centres undefined)	none
CCOc1ccc(N(CC(=O)NC2CCCC2)S(=O)(=O)c2c(C)noc2C)cc1	none
Cc1noc(C)c1-c1nccc(NCc2ccccc2)n1	none (no result: HTT aggregate, PNC assembly inh)
O=C1CCCC/C1=N\Nc1ccc(C2CCCCC2)cc1	none (no result: PNC assembly inh)
Cn1cc2c(=O)n(/N=C/c3ccccc3)cnc2n1	PNC assembly inh -82
C=CCn1c(-c2ccccc2)c[nH]c1=S	HTT aggregate inconclusive, PNC assembly inh -116.6
CCN1C(=O)c2c(C)nc3ccccc3c2C1=O	none
Cc1nn(-c2ccccc2)c(N)c1N=Nc1ccccc1	none (no result: HTT ATP protect)
COC(=O)c1ccc2c(c1)C(C)(C)C(/C=C/c1ccc(OC)c(OC)c1OC)=[N+]2C	HTT aggregate 11.2µM
CCOc1ccc(OCc2ccc(C(=O)N(CC)CC)cc2)cc1	none (no result: HTT ATP protect, PNC assembly inh)
O=C(NNC(=O)c1cccc([N+](=O)[O-])c1)c1ccncc1	none (no result: PNC assembly inh)
O=C(CSc1nnc(-c2cccnc2)n1-c1ccccc1)Nc1ccccc1	PNC assembly inh -100
CCc1ccc2[nH]c(=O)c(CN(CCN3CCOCC3)C(=O)Nc3ccccc3F)cc2c1	PNC assembly inh -86
Cc1n[nH]c(C)c1S(=O)(=O)N1CCCC(C(=O)NC2CCCc3ccccc32)C1 (centres undefined)	HTT aggregate inconclusive, PNC assembly inh inconclusive
O=C(c1ccc(C(F)(F)F)cc1)N1CCC(=O)N(C(COCc2ccc(C(F)(F)F)cc2)Cc2ccccc2)CC1 (centres undefined)	none (no result: HTT ATP protect)
